In all, about 5,500 compounds went through this assay and about 2,000 (36%) were called active. About 18% were inconclusive and are not listed. No stated cut-off is given here; in the data, active means normalized growth mostly below about 0.91 (no sharp cut-off); inconclusive means no clear call, values can overlap the other calls; inactive means mostly above about 0.92. This is one part of the list.
Assay: chemical genetic growth profiling, strain panel (AID 1159580);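 further: tested at 20 µM; growth read once vehicle control cultures reached saturation at 30 °C; 1 = growth at the plate median or of vehicle wells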
Settings: growth OD

Measured: normalized growth

CC1NC(=O)NC1=O (stereo unspecified)
inactive: S. cerevisiae deletion strains, locus YAL013W, strain DEP1, stronger effect = lower value 0.968 | S. cerevisiae deletion strains, locus YBR021W, strain FUR4, stronger effect = lower value 1.01 | S. cerevisiae deletion strains, locus YBR229C, strain ROT2, stronger effect = lower value 0.996 | S. cerevisiae deletion strains, locus YCL029C, strain bik1, stronger effect = lower value 1.01 | S. cerevisiae deletion strains, locus YDL035C, strain GPR1, stronger effect = lower value 0.987 | S. cerevisiae deletion strains, locus YDL074C, strain BRE1, stronger effect = lower value 1 | S. cerevisiae deletion strains, locus YDL101C, strain DUN1, stronger effect = lower value 1 | S. cerevisiae deletion strains, locus YDL134C, strain PPH21, stronger effect = lower value 1.01 | S. cerevisiae deletion strains, locus YDL185W, strain tfp1, stronger effect = lower value 1.01 | S. cerevisiae deletion strains, locus YDL192W, strain arf1, stronger effect = lower value 1.01 | S. cerevisiae deletion strains, locus YDR101C, strain arx1, stronger effect = lower value 1 | S. cerevisiae deletion strains, locus YDR150W, strain NUM1, stronger effect = lower value 1.02 | S. cerevisiae deletion strains, locus YDR162C, strain NBP2, stronger effect = lower value 1 | S. cerevisiae deletion strains, locus YDR318W, strain mcm21, stronger effect = lower value 1.02 | S. cerevisiae deletion strains, locus YDR388W, stronger effect = lower value 1.01 | S. cerevisiae deletion strains, locus YDR502C, strain sam2, stronger effect = lower value 1.01 | S. cerevisiae deletion strains, locus YEL061C, strain CIN8, stronger effect = lower value 0.997 | S. cerevisiae deletion strains, locus YER110C, stronger effect = lower value 1.01 | S. cerevisiae deletion strains, locus YER155C, strain BEM2, stronger effect = lower value 0.995 | S. cerevisiae deletion strains, locus YER167W, strain BCK2, stronger effect = lower value 0.998 | S. cerevisiae deletion strains, locus YGL078C, strain dbp3, stronger effect = lower value 1.01 | S. cerevisiae deletion strains, locus YGL086W, strain mad1, stronger effect = lower value 1.02 | S. cerevisiae deletion strains, locus YGL248W, strain PDE1, stronger effect = lower value 1.01 | S. cerevisiae deletion strains, locus YGR078C, strain PAC10, stronger effect = lower value 1.01 | S. cerevisiae deletion strains, locus YGR135W, strain pre9, stronger effect = lower value 1.01 | S. cerevisiae deletion strains, locus YGR229C, strain SMI1, stronger effect = lower value 0.986 | S. cerevisiae deletion strains, locus YGR252W, strain gcn5, stronger effect = lower value 1.02 | S. cerevisiae deletion strains, locus YHR030C, strain SLT2, stronger effect = lower value 1 | S. cerevisiae deletion strains, locus YHR079C, strain IRE1 (second series), stronger effect = lower value 1 | S. cerevisiae deletion strains, locus YHR094C, strain hxt1, stronger effect = lower value 1.01 | S. cerevisiae deletion strains, locus YHR129C, strain ARP1, stronger effect = lower value 0.999 | S. cerevisiae deletion strains, locus YHR200W, strain rpn10, stronger effect = lower value 1.01 | S. cerevisiae deletion strains, locus YIL066C, strain RNR3, stronger effect = lower value 0.99 | S. cerevisiae deletion strains, locus YIL073C, strain SPO22, stronger effect = lower value 1.07 | S. cerevisiae deletion strains, locus YIL125W, strain kgd1, stronger effect = lower value 1.02 | S. cerevisiae deletion strains, locus YIR030C, strain dcg1, stronger effect = lower value 1 | S. cerevisiae deletion strains, locus YJL095W, strain BCK1, stronger effect = lower value 0.986 | S. cerevisiae deletion strains, locus YJL134W, strain LCB3, stronger effect = lower value 0.994 | S. cerevisiae deletion strains, locus YJL168C, strain set2, stronger effect = lower value 1 | S. cerevisiae deletion strains, locus YJL187C, strain SWE1 (second series), stronger effect = lower value 0.999 | S. cerevisiae deletion strains, locus YJR043C, strain POL32, stronger effect = lower value 1.01 | S. cerevisiae deletion strains, locus YJR075W, strain HOC1, stronger effect = lower value 0.993 | S. cerevisiae deletion strains, locus YKL009W, strain mrt4, stronger effect = lower value 1.03 | S. cerevisiae deletion strains, locus YKL068W, stronger effect = lower value 1.01 | S. cerevisiae deletion strains, locus YKL085W, strain MDH1 (second series), stronger effect = lower value 1 | S. cerevisiae deletion strains, locus YKL085W, strain MDH1, stronger effect = lower value 1 | S. cerevisiae deletion strains, locus YKL190W, strain CNB1, stronger effect = lower value 1 | S. cerevisiae deletion strains, locus YKR001C, strain vps1, stronger effect = lower value 1.02 | S. cerevisiae deletion strains, locus YLR039C, strain RIC1, stronger effect = lower value 1.02 | S. cerevisiae deletion strains, locus YLR058C, strain SHM2, stronger effect = lower value 1 | S. cerevisiae deletion strains, locus YLR102C, strain apc9, stronger effect = lower value 1.01 | S. cerevisiae deletion strains, locus YLR262C, strain YPT6, stronger effect = lower value 1.02 | S. cerevisiae deletion strains, locus YLR268W, strain sec22, stronger effect = lower value 1 | S. cerevisiae deletion strains, locus YLR330W, strain CHS5, stronger effect = lower value 1 | S. cerevisiae deletion strains, locus YLR342W, strain FKS1 (second series), stronger effect = lower value 1 | S. cerevisiae deletion strains, locus YLR371W, strain rom2, stronger effect = lower value 1.01 | S. cerevisiae deletion strains, locus YLR418C, strain cdc73, stronger effect = lower value 1.01 | S. cerevisiae deletion strains, locus YML016C, strain PPZ1, stronger effect = lower value 1 | S. cerevisiae deletion strains, locus YML032C, strain rad52, stronger effect = lower value 1.02 | S. cerevisiae deletion strains, locus YML124C, strain tub3, stronger effect = lower value 1.01 | S. cerevisiae deletion strains, locus YMR078C, strain ctf18, stronger effect = lower value 1.01 | S. cerevisiae deletion strains, locus YMR223W, strain ubp8, stronger effect = lower value 1.01 | S. cerevisiae deletion strains, locus YMR263W, strain SAP30, stronger effect = lower value 0.994 | S. cerevisiae deletion strains, locus YMR307W, strain GAS1, stronger effect = lower value 0.983 | S. cerevisiae deletion strains, locus YNL067W, strain RPL9B, stronger effect = lower value 1 | S. cerevisiae deletion strains, locus YNL128W, strain TEP1, stronger effect = lower value 0.975 | S. cerevisiae deletion strains, locus YNL153C, strain GIM3, stronger effect = lower value 1.01 | S. cerevisiae deletion strains, locus YNL233W, strain BNI4, stronger effect = lower value 1 | S. cerevisiae deletion strains, locus YNL250W, strain rad50, stronger effect = lower value 1.01 | S. cerevisiae deletion strains, locus YNL271C, strain bni1, stronger effect = lower value 1 | S. cerevisiae deletion strains, locus YNL298W, strain CLA4, stronger effect = lower value 1.02 | S. cerevisiae deletion strains, locus YNL307C, strain MCK1, stronger effect = lower value 1.02 | S. cerevisiae deletion strains, locus YNL322C, strain KRE1, stronger effect = lower value 0.991 | S. cerevisiae deletion strains, locus YNR052C, strain pop2, stronger effect = lower value 1 | S. cerevisiae deletion strains, locus YOL006C, strain TOP1, stronger effect = lower value 1 | S. cerevisiae deletion strains, locus YOL012C, strain htz1 0.89 | S. cerevisiae deletion strains, locus YOL147C, strain pex11, stronger effect = lower value 1.02 | S. cerevisiae deletion strains, locus YOR061W, strain CKA2, stronger effect = lower value 0.998 | S. cerevisiae deletion strains, locus YOR069W, strain VPS5, stronger effect = lower value 0.998 | S. cerevisiae deletion strains, locus YOR136W, strain idh2, stronger effect = lower value 1.02 | S. cerevisiae deletion strains, locus YOR144C, strain elg1, stronger effect = lower value 1.01 | S. cerevisiae deletion strains, locus YOR184W, strain ser1, stronger effect = lower value 1.03 | S. cerevisiae deletion strains, locus YOR316C, strain cot1, stronger effect = lower value 1 | S. cerevisiae deletion strains, locus YPL055C, strain LGE1, stronger effect = lower value 0.986 | S. cerevisiae deletion strains, locus YPL241C, strain CIN2, stronger effect = lower value 1 | S. cerevisiae deletion strains, locus YPR119W, strain clb2, stronger effect = lower value 1.01 | S. cerevisiae deletion strains, locus YPR141C, strain kar3, stronger effect = lower value 1.01 | S. cerevisiae deletion strains, locus YPR163C, strain tif3, stronger effect = lower value 1.02 | S. cerevisiae deletion strains, locus YPR167C, strain met16, stronger effect = lower value 1.01 | S. cerevisiae deletion strains, strain wtn01, stronger effect = lower value 1.01 | S. cerevisiae strains, strain wild type, stronger effect = lower value 0.98

Source: PubChem BioAssay AID1159580 (chemical genetic matrix, 2015)
